# In PubChem BioAssay (EPA / NIEHS):
# Values joined by “and” are separate entries in the source; they are usually repeats but may differ in a detail not shown here. Equal entries are not always repeated. Results filed as inconclusive are left out. More than one record can exist for a structure, and the calls need not agree. Active and inactive are the calls of the source. How the source made its calls: active means hit-call score of the fitted dose curve at least 0.9, where 1 is the maximum; inconclusive means response in the unintended direction; inactive means score below 0.9.
# What was measured:
# [1] = target: Neuropeptide Y receptor type 2 (Homo sapiens) (UniProt P49146); test: NVS_GPCR_hNPY2: NovaScreen (NVS) G Protein-Coupled Receptor Assay for human Neuropeptide Receptor Y2 (NPY2) (AID 2283277)
# Method in brief: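 Chemicals were first tested in duplicate at 25 uM, then actives in singleton concentration series to 50 uM. Tracer binding to SK-N-MC-derived protein measured cell-free after 1 h via filter scintillation; signal loss relative to DMSO.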
# [2] = target: human Endothelin Receptor Type B (ETB), EDNRB (gene 1910) (UniProt P24530); test: NVS_GPCR_hETB: NovaScreen (NVS) G Protein-Coupled Receptor Assay for human Endothelin Receptor Type B (ETB) (AID 2283267)
# Method in brief: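 Filter-based scintillation readout of radioligand displacement, 4 h, using membranes from human astrocytoma cells. Actives from a 25 uM duplicate screen were retested in concentration-response (top 50 uM) relative to DMSO baseline.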
# [3] = target: D(1A) dopamine receptor (Homo sapiens) (UniProt P21728); test: NVS_GPCR_hDRD1: NovaScreen (NVS) G Protein-Coupled Receptor Assay for human Dopamine Receptor D1 (DRD1) (AID 2283269)
# Method in brief: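 Cell-free competition with radioligand, filter-trapped and scintillation-counted 1 h post-dose, using HEK293-derived human D1 preparation. Duplicate single-point testing at 25 uM first, then concentration series for actives; DMSO served as baseline, loss-of-signal scored.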
# [4] = target: Type-1 angiotensin II receptor (Homo sapiens) (UniProt P30556); test: NVS_GPCR_hAT1: NovaScreen (NVS) G Protein-Coupled Receptor Assay for human Angiotensin II receptor type 1 (AT1) (AID 2283263)
# Method in brief: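 Hits from a 25 uM duplicate screen (threshold e.g. 30% inhibition) were run in concentration-response with 50 uM top concentration. Displacement of specific radioligand from KAN-TS membrane preparations measured after 3 h by filter scintillation, DMSO as baseline.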
# [5] = target: human Muscarinic, M4 Receptor, CHRM4 (gene 1132) (UniProt P08173); test: NVS_GPCR_hM4: NovaScreen (NVS) G Protein-Coupled Receptor Assay for human Muscarinic, M4 Receptor (AID 2283274)
# Method in brief: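 Filter-based scintillation counting of radioligand bound to CHO-expressed human M4 preparations after 1 h; loss of signal fitted versus DMSO. Initial duplicate testing at 25 uM, concentration-response follow-up for actives.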
# [6] = target: human Adrenergic, Alpha 2A Receptor (Adra2A), ADRA2A (gene 150) (UniProt P08913); test: NVS_GPCR_hAdra2A: NovaScreen (NVS) G Protein-Coupled Receptor Assay for human Adrenergic, Alpha 2A Receptor (Adra2A) (AID 2283257)
# Method in brief: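 Displacement of a specific radioligand from HT29 membrane protein was counted by filter scintillation after 1 h. Compounds were screened in duplicate at 25 uM, and actives were retested in concentration series. Fitting was positive-direction against DMSO.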
# [7] = target: human Adrenergic, Alpha 2c Receptor (Adra2C), ADRA2C (gene 152) (UniProt P18825); test: NVS_GPCR_hAdra2C: NovaScreen (NVS) G Protein-Coupled Receptor Assay for human Adrenergic, Alpha 2c Receptor (Adra2C) (AID 2283259)
# Method in brief: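 Screened first in duplicate at 25 uM, with actives then run as concentration series. Membranes from Sf9 cells were exposed for 1 h, and displacement of radioligand was counted after filtration, using DMSO as baseline.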
# [8] = target: human Adenosine A2a Receptor (AdoRA2a), ADORA2A (gene 135) (UniProt P29274); test: NVS_GPCR_hAdoRA2a: NovaScreen (NVS) G Protein-Coupled Receptor Assay for human Adenosine A2a Receptor (AdoRA2a) (AID 2283256)
# Method in brief: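 HEK293-derived receptor preparation, radioligand displacement, 1.5 h, filtration + scintillation read. Loss of bound signal scored vs DMSO. Single-point 25 uM in duplicate first, then concentration-response for actives.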
# [9] = target: human Adrenergic, Beta 1 Receptor (Adrb1), ADRB1 (gene 153) (UniProt P08588); test: NVS_GPCR_hAdrb1: NovaScreen (NVS) G Protein-Coupled Receptor Assay for human Adrenergic, Beta 1 Receptor (Adrb1) (AID 2283258)
# Method in brief: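 Membranes/protein extracted from human neuroepithelioma cells, radioligand competition binding read by filtration and scintillation 2 h post-dose. Single 25 uM duplicate screen, then concentration-response follow-up; DMSO as negative control.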
# [10] = target: human Dopamine Receptor D4.4 (DRD4.4), DRD4 (gene 1815) (UniProt P21917); test: NVS_GPCR_hDRD4.4: NovaScreen (NVS) G Protein-Coupled Receptor Assay for human Dopamine Receptor D4.4 (DRD4.4) (AID 2283264)
# Method in brief: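 Filter-binding assay with a tritiated or iodinated ligand, cell-free receptor prepared from CHO, 1 hour. Loss of bound radioactivity versus DMSO; single 25 uM duplicate screen, then concentration-response for actives.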
# [11] = target: human Endothelin Receptor Type A (ETA), EDNRA (gene 1909) (UniProt P25101); test: NVS_GPCR_hETA: NovaScreen (NVS) G Protein-Coupled Receptor Assay for human Endothelin Receptor Type A (ETA) (AID 2283265)
# Method in brief: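 Binding of radioligand to membrane protein extracted from SH-SY5Y cells was read by filtration and scintillation after 3 h. Compounds were screened at 25 uM in duplicate, with hits followed up in singleton concentration series to 50 uM.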
# [12] = target: human Dopamine Receptor D2 (DRD2), DRD2 (gene 1813) (UniProt P14416); test: NVS_GPCR_hDRD2s: NovaScreen (NVS) G Protein-Coupled Receptor Assay for human Dopamine Receptor D2 (DRD2) (AID 2283266)
# Method in brief: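 Test compound (25 uM, duplicate in the primary screen; concentration series at follow-up) competed with radioligand for human DRD2 in CHO-derived membrane protein. Filter-based scintillation counting was done 1.5 hours after dosing, with loss of signal analysed against DMSO.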
# [13] = target: human Leukotriene B4 Receptor 1 (LTB4-BLT1), LTB4R (gene 1241) (UniProt Q15722); test: NVS_GPCR_hLTB4_BLT1: NovaScreen (NVS) G Protein-Coupled Receptor Assay for human Leukotriene B4 Receptor 1 (LTB4-BLT1) (AID 2283271)
# Method in brief: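 Cell-free human neutrophil receptor preparation, 1 h exposure, radioligand binding read by filter scintillation counting. Single 25 uM duplicate screen, then concentration series topping at 50 uM; binding loss scored against DMSO baseline.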
# [14] = target: human Neurokinin, NK2 Receptor, TACR2 (gene 6865) (UniProt P21452); test: NVS_GPCR_hNK2: NovaScreen (NVS) G Protein-Coupled Receptor Assay for human Neurokinin, NK2 Receptor (AID 2283278);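 further: actives reduce bound radioligand signal relative to DMSO baseline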
# Method in brief: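 Cell-free radioligand binding using receptor protein extracted from CHO cells; readings taken 4 hours after chemical dosing by filter-based scintillation counting. Primary screen ran single concentration (25 uM) in duplicate; actives followed up in concentration series, loss-of-signal versus DMSO baseline.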
# [15] = target: Muscarinic acetylcholine receptor M1 (Homo sapiens) (UniProt P11229); test: NVS_GPCR_hM1: NovaScreen (NVS) G Protein-Coupled Receptor Assay for human Muscarinic, M1 Receptor (AID 2283270)
# Method in brief: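 Actives from a duplicate 25 uM single-point screen were retested in concentration series. Binding measured as displacement of a radioligand from CHO-derived receptor preparation, 1 h incubation, filtration and scintillation counting, analysed as signal loss against DMSO.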
# [16] = target: Muscarinic acetylcholine receptor M3 (Homo sapiens) (UniProt P20309); test: NVS_GPCR_hM3: NovaScreen (NVS) G Protein-Coupled Receptor Assay for human Muscarinic, M3 Receptor (AID 2283272)
# Method in brief: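 Radioligand displacement binding on human M3 receptor in CHO-derived membranes, 1 h incubation, filter-based scintillation counting. Primary screen in duplicate at 25 uM; actives followed up in concentration series; loss of signal versus DMSO.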
# [17] = target: Muscarinic acetylcholine receptor M2 (Homo sapiens) (UniProt P08172); test: NVS_GPCR_hM2: NovaScreen (NVS) G Protein-Coupled Receptor Assay for human Muscarinic, M2 Receptor (AID 2283273)
# Method in brief: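 Radioligand competition binding, cell-free, receptor from CHO; 1 h incubation; scintillation detection. Primary testing at 25 uM in duplicate.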
# Sequence of Muscarinic acetylcholine receptor M1 (Homo sapiens) (P11229 whole entry, looked up): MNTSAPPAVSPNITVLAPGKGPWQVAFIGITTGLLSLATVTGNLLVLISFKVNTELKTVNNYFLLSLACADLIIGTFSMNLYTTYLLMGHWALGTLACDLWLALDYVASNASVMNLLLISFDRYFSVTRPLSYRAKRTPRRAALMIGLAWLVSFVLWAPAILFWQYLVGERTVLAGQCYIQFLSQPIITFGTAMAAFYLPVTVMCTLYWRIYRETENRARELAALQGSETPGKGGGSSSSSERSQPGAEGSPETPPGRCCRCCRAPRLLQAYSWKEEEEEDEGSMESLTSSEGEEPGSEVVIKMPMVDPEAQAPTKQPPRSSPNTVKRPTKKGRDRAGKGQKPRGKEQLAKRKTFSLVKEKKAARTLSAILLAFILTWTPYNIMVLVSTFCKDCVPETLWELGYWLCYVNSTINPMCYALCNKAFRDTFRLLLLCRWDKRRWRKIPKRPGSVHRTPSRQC
# Sequence of human Dopamine Receptor D4.4 (DRD4.4), DRD4 (gene 1815) (P21917 whole entry, looked up): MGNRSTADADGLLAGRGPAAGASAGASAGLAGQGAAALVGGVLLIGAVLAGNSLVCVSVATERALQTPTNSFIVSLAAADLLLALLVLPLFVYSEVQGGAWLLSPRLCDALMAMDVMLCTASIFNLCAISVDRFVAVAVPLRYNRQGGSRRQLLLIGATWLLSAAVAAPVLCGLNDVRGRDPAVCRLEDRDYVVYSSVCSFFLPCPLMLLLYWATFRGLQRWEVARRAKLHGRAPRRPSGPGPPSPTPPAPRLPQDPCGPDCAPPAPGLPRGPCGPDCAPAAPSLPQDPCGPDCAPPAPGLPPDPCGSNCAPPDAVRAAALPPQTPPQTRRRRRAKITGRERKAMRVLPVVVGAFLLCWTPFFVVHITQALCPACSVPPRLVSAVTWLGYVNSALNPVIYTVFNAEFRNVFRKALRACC
# Sequence of human Neurokinin, NK2 Receptor, TACR2 (gene 6865) (P21452 whole entry, looked up): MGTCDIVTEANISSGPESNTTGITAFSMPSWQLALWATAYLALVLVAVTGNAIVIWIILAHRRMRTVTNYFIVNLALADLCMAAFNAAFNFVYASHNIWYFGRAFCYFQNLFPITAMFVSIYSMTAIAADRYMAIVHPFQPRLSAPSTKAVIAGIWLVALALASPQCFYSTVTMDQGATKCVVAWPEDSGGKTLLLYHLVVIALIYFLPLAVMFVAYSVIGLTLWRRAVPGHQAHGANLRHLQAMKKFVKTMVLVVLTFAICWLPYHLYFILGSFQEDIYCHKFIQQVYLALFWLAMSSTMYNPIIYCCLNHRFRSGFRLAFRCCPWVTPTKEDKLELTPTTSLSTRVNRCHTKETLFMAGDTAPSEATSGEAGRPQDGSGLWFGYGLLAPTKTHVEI
# Sequence of D(1A) dopamine receptor (Homo sapiens) (P21728 whole entry, looked up): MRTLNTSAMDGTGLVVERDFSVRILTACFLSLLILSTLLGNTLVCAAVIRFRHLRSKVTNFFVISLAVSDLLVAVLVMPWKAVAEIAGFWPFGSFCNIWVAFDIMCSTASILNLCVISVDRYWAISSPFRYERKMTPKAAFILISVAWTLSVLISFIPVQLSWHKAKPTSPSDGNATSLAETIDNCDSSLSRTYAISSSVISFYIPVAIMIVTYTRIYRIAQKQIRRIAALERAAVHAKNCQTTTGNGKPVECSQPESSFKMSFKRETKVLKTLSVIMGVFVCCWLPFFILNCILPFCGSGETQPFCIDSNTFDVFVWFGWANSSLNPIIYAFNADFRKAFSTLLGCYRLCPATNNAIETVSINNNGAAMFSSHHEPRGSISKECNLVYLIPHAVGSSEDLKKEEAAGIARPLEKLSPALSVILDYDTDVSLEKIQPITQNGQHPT
# Sequence of Neuropeptide Y receptor type 2 (Homo sapiens) (P49146 whole entry, looked up): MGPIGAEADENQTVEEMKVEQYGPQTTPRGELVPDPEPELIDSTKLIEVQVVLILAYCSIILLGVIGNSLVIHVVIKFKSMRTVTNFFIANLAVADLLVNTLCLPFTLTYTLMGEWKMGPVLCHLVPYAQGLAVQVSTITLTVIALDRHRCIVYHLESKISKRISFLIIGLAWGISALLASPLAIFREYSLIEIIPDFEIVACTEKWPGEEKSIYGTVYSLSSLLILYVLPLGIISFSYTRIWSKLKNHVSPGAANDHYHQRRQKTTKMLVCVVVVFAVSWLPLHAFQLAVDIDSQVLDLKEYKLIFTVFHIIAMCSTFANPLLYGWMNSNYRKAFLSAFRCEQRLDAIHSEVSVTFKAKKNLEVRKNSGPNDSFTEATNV
# Sequence of human Muscarinic, M4 Receptor, CHRM4 (gene 1132) (P08173 whole entry, looked up): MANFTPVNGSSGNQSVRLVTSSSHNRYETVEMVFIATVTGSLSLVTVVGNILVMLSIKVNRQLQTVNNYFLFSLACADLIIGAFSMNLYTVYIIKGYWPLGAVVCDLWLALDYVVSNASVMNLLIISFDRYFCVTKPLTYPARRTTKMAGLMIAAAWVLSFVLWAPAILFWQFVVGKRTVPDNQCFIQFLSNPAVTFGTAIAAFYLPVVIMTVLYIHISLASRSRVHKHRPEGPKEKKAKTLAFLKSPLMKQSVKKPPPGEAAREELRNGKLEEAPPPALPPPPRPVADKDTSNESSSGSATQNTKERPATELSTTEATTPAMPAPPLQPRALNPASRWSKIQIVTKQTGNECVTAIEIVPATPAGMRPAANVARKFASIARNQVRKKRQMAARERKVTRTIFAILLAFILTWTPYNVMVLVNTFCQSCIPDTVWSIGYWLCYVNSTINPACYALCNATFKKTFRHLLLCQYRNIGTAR
# Sequence of human Adenosine A2a Receptor (AdoRA2a), ADORA2A (gene 135) (P29274 whole entry, looked up): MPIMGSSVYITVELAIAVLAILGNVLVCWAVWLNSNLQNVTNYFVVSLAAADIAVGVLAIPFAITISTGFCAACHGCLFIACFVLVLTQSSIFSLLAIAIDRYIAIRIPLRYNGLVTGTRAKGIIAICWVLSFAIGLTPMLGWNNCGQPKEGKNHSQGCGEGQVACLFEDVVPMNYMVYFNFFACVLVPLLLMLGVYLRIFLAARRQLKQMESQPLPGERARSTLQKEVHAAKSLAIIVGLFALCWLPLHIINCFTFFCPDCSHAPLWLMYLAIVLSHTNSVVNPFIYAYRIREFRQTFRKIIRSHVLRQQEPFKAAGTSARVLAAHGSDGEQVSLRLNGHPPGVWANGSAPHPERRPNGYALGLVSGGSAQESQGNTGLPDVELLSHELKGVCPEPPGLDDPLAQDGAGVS
# Sequence of human Adrenergic, Alpha 2c Receptor (Adra2C), ADRA2C (gene 152) (P18825 whole entry, looked up): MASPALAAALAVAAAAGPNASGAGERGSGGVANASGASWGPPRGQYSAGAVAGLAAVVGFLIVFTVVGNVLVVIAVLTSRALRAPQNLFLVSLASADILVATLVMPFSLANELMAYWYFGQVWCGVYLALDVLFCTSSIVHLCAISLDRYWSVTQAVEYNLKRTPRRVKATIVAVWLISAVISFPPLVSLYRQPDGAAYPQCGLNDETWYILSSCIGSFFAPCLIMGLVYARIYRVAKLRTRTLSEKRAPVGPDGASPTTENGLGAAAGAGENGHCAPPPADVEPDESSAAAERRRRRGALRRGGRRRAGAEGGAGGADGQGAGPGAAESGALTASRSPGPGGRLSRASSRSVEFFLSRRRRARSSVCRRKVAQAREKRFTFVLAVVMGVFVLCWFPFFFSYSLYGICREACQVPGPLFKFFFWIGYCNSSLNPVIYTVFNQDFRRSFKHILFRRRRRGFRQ
# Sequence of human Leukotriene B4 Receptor 1 (LTB4-BLT1), LTB4R (gene 1241) (Q15722 whole entry, looked up): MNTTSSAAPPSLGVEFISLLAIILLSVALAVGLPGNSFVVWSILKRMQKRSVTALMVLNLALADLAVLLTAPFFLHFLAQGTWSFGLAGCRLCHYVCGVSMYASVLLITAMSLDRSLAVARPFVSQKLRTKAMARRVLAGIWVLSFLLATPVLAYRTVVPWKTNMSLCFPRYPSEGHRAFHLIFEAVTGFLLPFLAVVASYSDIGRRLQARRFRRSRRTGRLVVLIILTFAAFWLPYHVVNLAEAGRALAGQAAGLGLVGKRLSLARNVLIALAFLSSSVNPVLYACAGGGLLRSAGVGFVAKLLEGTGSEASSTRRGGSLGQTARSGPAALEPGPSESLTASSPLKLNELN
# Sequence of human Adrenergic, Beta 1 Receptor (Adrb1), ADRB1 (gene 153) (P08588 whole entry, looked up): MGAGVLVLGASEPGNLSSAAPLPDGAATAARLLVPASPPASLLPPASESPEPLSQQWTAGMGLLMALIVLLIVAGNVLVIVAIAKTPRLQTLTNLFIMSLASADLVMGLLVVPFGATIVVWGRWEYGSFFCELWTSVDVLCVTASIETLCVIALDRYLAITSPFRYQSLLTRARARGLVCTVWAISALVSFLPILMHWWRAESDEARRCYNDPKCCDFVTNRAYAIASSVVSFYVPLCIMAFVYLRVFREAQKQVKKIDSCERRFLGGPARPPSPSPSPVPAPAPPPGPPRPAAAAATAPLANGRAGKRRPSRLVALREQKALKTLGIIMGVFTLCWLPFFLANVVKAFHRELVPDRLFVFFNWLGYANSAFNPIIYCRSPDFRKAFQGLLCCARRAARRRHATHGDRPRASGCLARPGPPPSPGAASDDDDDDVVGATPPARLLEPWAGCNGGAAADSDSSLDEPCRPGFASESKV
# Sequence of Type-1 angiotensin II receptor (Homo sapiens) (P30556 whole entry, looked up): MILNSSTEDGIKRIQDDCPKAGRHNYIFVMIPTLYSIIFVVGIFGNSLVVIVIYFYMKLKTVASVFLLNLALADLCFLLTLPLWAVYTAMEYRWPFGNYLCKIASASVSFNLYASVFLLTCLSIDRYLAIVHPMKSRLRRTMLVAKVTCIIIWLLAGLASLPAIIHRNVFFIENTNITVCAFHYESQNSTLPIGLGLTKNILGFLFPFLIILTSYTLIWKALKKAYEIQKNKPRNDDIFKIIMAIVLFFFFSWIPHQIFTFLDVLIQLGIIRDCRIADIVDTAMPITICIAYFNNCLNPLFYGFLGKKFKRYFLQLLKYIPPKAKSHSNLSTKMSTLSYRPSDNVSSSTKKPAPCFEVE
compound,measurement,setting,value
CCOC1Oc2ccc(OS(C)(=O)=O)cc2C1(C)C (centres undefined),outcome,[1],inactive
O=C1c2ccccc2C(=O)N1SC(Cl)(Cl)Cl,outcome,[2],inactive
same,AC50,[3],13.3 µM (active)
CCOCN(C(=O)CCl)c1c(C)cccc1CC,outcome,[4],inactive
same,outcome,[5],inactive
OCCOc1ccccc1,outcome,[6],inactive
CCC(C)(C)C(=O)OC1=C(c2ccc(Cl)cc2Cl)C(=O)OC12CCCCC2,outcome,[7],inactive
O=S(=O)(O)C(F)(F)C(F)(F)C(F)(F)C(F)(F)C(F)(F)C(F)(F)C(F)(F)C(F)(F)F,AC50,[8],6.28 µM (active) [middle of 5 runs]
same,AC50,[9],37 µM (active) and 31.2 µM (active) and 29.9 µM (active)
same,AC50,[4],49.6 µM (active)
same,outcome,[4],inactive
same,AC50,[10],25 µM (active) and 16.3 µM (active) and 24 µM (active)
same,outcome,[10],inactive
same,outcome,[11],inactive
same,AC50,[12],7.24 µM (active)
same,AC50,[13],30.1 µM (active) [middle of 4 runs]
same,outcome,[1],inactive
same,outcome,[14],inactive
[2H]C1([2H])[n+]2ccccc2-c2cccc[n+]2C1([2H])[2H],AC50,[15],12.9 µM (active)
same,AC50,[16],4.96 µM (active)
CC(C)N(C(=O)COc1nnc(C(F)(F)F)s1)c1ccc(F)cc1,outcome,[15],inactive
CNC(=O)Oc1cccc(N=CN(C)C)c1,outcome,[10],inactive
CCc1ccc(C(=O)NN(C(=O)c2cc(C)cc(C)c2)C(C)(C)C)cc1,outcome,[15],inactive
same,outcome,[13],inactive
same,AC50,[16],0.194 µM (active)
same,AC50,[17],0.152 µM (active)
same,outcome,[5],inactive
Oc1cc(Cl)ccc1Oc1ccc(Cl)cc1Cl,AC50,[9],37.5 µM (active)
same,AC50,[7],6.8 µM (active)
same,outcome,[11],inactive
same,outcome,[12],inactive
same,AC50,[3],25 µM (active)
same,outcome,[3],inactive
same,outcome,[5],inactive
same,AC50,[14],25.5 µM (active)
CCCN(CCC)c1c([N+](=O)[O-])cc(C(F)(F)F)cc1[N+](=O)[O-],outcome,[6],inactive
CCCN(CCOc1c(Cl)cc(Cl)cc1Cl)C(=O)n1ccnc1,AC50,[7],4.96 µM (active)
same,outcome,[13],inactive
same,outcome,[14],inactive
